The supplement of paper PMC12340641
Where a name gives a salt, the structure may show the parent alone.

The compounds below were run on HEK293FT dCK*-IKZF1 (assay: relative growth recovery (pomalidomide 10 uM = 100%, DMSO = 0%); higher = more growth rescue (IKZF1 fusion degradation)). Settings: compound concentration: 5 uM; AraC concentration: 0.3 uM; overnight pretreatment + 4 days AraC.
Procedure, shortened: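 On day 5, whole-well imaging was used to count Hoechst 33342-stained nuclei of HEK293FT cells stably carrying a deoxycytidine kinase–IKZF1 fusion. These cells had received 5 μM compound 2 h after seeding, followed after overnight at 37 °C by a nucleoside suicide substrate at 0.3 μM plus medium for 4 days. Growth recovery was normalised on each plate against a reference degrader and vehicle, which defined 100% and 0%, and values are duplicate means from separate days.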

Which relative growth recovery does the source give for `O=C(Nc1cccc(Cl)c1)Nc1ncc(CCNc2ncnc3ccsc23)s1` [SNS-314 methanesulfonate] here?
Its relative growth recovery is -6.71%.

With `COC(=O)Nc1nc2ccc(C(=O)c3ccccc3)cc2[nH]1` as the compound, how does the relative growth recovery read?
The relative growth recovery was -10.6%.

With `CC(CNC1CCCCC1)OC(=O)c1ccccc1` (stereo not given) [hexylcaine] as the compound, how does the relative growth recovery read?
The relative growth recovery was -0.215%.

How did the relative growth recovery turn out when `C/C(=N\NC(=S)N1CCC1)c1ccccn1` was run?
Its relative growth recovery is -12.9%.

How did the relative growth recovery turn out when `Nc1ccc(-c2nc3ccc(-c4nc5ccc(N)cc5[nH]4)cc3[nH]2)cc1` was run?
Its relative growth recovery is -2.58%.

With `NC(=O)c1cn([C@@H]2O[C@H](CO)[C@@H](O)[C@H]2O)c2ncnc(N)c2c1=O` as the compound, how does the relative growth recovery read?
The relative growth recovery was -1.56%.

Which relative growth recovery does the source give for `O=C(CCCCCCC(O)=NO)Nc1ccccc1` [Vorinostat] here?
Its relative growth recovery is -10.3%.

`COC(=O)C1=C(C)NC(C)=C(C(=O)OCC(C)C)C1c1ccccc1[N+](=O)[O-]` (stereo not given) [Nisoldipine] was tested. Which relative growth recovery did it give?
Its relative growth recovery is -3.19%.

`CCCCCCCCCCCC1=C(O)C(=O)C=C(O)C1=O` [embelin] was tested. Which relative growth recovery did it give?
The relative growth recovery was -3.97%.

Which relative growth recovery does the source give for `O=C(O)c1cc(/N=N/c2ccc(O)c(C(=O)O)c2)ccc1O` here?
Its relative growth recovery is 3.38%.

How did the relative growth recovery turn out when `Nc1nnc(-c2cccc(Cl)c2Cl)c(N)n1` was run?
Its relative growth recovery is -1.71%.

How did the relative growth recovery turn out when `Nc1ncn([C@@H]2O[C@H](CO)C(O)C2O)c(=O)n1` (stereo not given in full) [Azacitidine] was run?
The relative growth recovery was -3.45%.

With `N=c1ccn2c(n1)O[C@H]1[C@H](O)[C@@H](CO)O[C@H]12` [Cyclocytidine HCl] as the compound, how does the relative growth recovery read?
Its relative growth recovery is -12.9%.

`CN(C)c1ccc2nc3ccc(N(C)C)cc3[s+]c2c1` was tested. Which relative growth recovery did it give?
The relative growth recovery was -11.5%.

With `c1ccc(C(NCCNC(c2ccccc2)c2ccccc2)c2ccccc2)cc1` as the compound, how does the relative growth recovery read?
The relative growth recovery was 3.32%.
